In PubChem BioAssay (EPA / NIEHS):
Results filed as inconclusive are left out. More than one record can exist for a structure, and the calls need not agree. Activity calls are given as the source filed them. The calls were made as follows, unless noted: active = hit-call score of the fitted dose curve at least 0.9, where 1 is the maximum; inconclusive = response in the unintended direction; inactive = score below 0.9.

Tests used:
[1] = read-out: sulfotransferase (SULT2A), SULT2A1 (gene 6822); assay: CLD_SULT2A_48hr: CellzDirect (CLD) Gene Expression Assay for sulfotransferase (SULT2A) at 48 hours (AID 2283710);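 also: hits raise SULT2A1 transcript above the 0.2% DMSO vehicle baseline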
Summary of the method: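 SULT2A1 transcript measured by qNPA chemiluminescence in human primary hepatocyte cultures after 48 h, with fresh dosing solutions on two consecutive days; gain-of-signal fitting against 0.2% DMSO vehicle; cytotoxicity annotated from phase-contrast morphology.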

[2] = read-out: HMG-CoA synthase (HMGCS2), HMGCS2 (gene 3158); assay: CLD_HMGCS2_48hr: CellzDirect (CLD) Gene Expression Assay for HMG-CoA synthase (HMGCS2) at 48 hours (AID 2283711)
Summary of the method: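 mRNA induction read by qNPA chemiluminescence, 48 h after dosing. Cultured primary human liver cells (two donor preparations) received fresh compound daily over two days against 0.2% DMSO vehicle; morphology-based cytotoxicity noted alongside.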

[3] = STM_H9_OrnithineISnorm_perc: Stemina devTOX quickPredict H9 human embryonic stem cell (hESC)-based Assay for Ornithine (ORN) Metabolite Biomarker, Normalized (AID 2283712; active = hit-call score of the fitted dose curve at least 0.9, where 1 is the maximum; inactive = score below 0.9;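 also: ornithine released into spent medium during last day measured by mass spectrometry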)
Summary of the method: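 Ornithine secreted by H9 hESCs after 72h compound treatment (daily media/compound renewal) was quantified in final-day media by UPLC-HRMS. Values are isotope-standard-normalized, expressed relative to 0.1% DMSO, fitted in positive direction.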

[4] = STM_H9_CystineISnorm_perc: Stemina devTOX quickPredict H9 human embryonic stem cell (hESC)-based Assay for Cystine (CYSS) Metabolite Biomarker, Normalized (AID 2283713; active = hit-call score of the fitted dose curve at least 0.9, where 1 is the maximum; inactive = score below 0.9)
Summary of the method: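 Cells are held undifferentiated and treated for 72h, receiving fresh medium with compound every 24h. Cystine secreted during the final day is quantified by UPLC-HRMS against a labeled spike-in, then expressed relative to the DMSO vehicle median.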

[5] = STM_H9_OrnCyssISnorm_ratio: Stemina devTOX quickPredict H9 human embryonic stem cell (hESC)-based Assay for Ornithine (ORN):Cystine (CYSS) Ratio (AID 2283714)
Summary of the method: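 H9 hESC, 72h, q24h re-dose; last-day media → acetonitrile deproteinization → UPLC-HRMS. ORN:CYSS ratio from isotope-normalized EIC areas, vs 0.1% DMSO; MTX references on each plate.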

[6] = CEETOX_H295R_MTT_cell_viability: Viability Assessment in the CeeTox HT-H295R MTT Assay (AID 2283718; active = hit-call score of the fitted dose curve at least 0.9, where 1 is the maximum; inactive = score below 0.9;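 as to AC50: curve fitted both ways so AC50 may mark viability loss or gain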)
Summary of the method: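 H295R cells prestimulated 48 h with 10 uM forskolin, then exposed 48 h to test chemical (0.1% DMSO final). Viability by MTT (0.5 mg/ml, 4 h, 37 C), absorbance 570/650 nm; percent change versus DMSO, bidirectional fit.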

[7] = Tanguay_ZF_120hpf_ActivityScore_legacy: (Legacy) Oregon State University Tanguay Lab 120 Hour Post-fertilization zebrafish Assay Score for Activity (AID 2283742);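 as to AC50: dechorionated Tropical 5D wild-type zebrafish embryos held singly per well; static exposure from 6 hpf until 120 hpf at 28 °C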
Summary of the method: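 In this whole-embryo screen, dechorionated zebrafish were exposed from 6 hpf until 120 hpf at 28C under a 0.64% DMSO vehicle. Developmental malformations and death were recorded by brightfield microscopy as binary endpoints.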

[8] = ArunA_CellTiter_hNC: Viability Assessment in the ArunA Biomedical's Oris Neural Crest (hNC) Cell Migration Assay (AID 2283752)
Summary of the method: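 Seed 60,000 hNC cells per well onto Matrigel in basal growth medium containing LIF and bFGF. Incubate 16 h at 37C. Replace with test medium containing chemical for 72 h, then assess viability by CellTiter Aqueous One.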

[9] = ArunA_CellTiter_hNP: Viability Assessment in the ArunA Biomedical's Oris Neural Crest (hNC) Cell Migration Assay (AID 2283753)
Experimental: ArunA_CellTiter_hNP is a cell-based, single-readout assay that uses human H9-derived neuroprogenitor stem cells (hNP1).Measurements were taken 72 hours after chemical dosing in a 96-well plate.ArunA_CellTiter_hNP is an assay component measured from the ArunA_CellTiter_hNP assay. It is designed to make measurements of viability, a form of viability reporter, as detected with fluorescence intensity signals by HCS Fluorescent Imaging technology. Data from the assay component ArunA_CellTiter_hNP was analyzed at the endpoint, ArunA_CellTiter_hNP, in the positive analysis fitting direction relative to DMSO as the negative control and baseline of activity. Using a type of viability reporter, loss-of-signal activity can be used to understand the viability. To generalize the intended target to other relatable targets, this assay endpoint is annotated to the cell cycle intended target family, where the subfamily is cytotoxicity.
To assess the hNP and hNC migration and cell titer endpoints, 60,000 cells per well were plated onto Matrigel in basal growth medium with LIF and bFGF in a 96-well plate format. Plates were incubated for 16 h at 37C followed by a 72 h exposure to chemical in the test medium. For the migration endpoints, cells were seeded and incubated in presence of 'seeding stoppers' to prevent cell migration and growth into the detection zone. At the beginning of chemical exposure, stoppers were removed, and growth medium was replaced with test medium. In the case of the stopper control wells, stoppers remained in place following replacement of growth medium with test medium. […] Cell viability in the detection zone was quantitated using a Flexstation3 microplate reader (ex494 nm/em 517 nm). Corresponding cell titer endpoints were assessed for the hNP and hNC cells using the Promega CellTiter Aqueous One Solution Cell Proliferation Assay (Cat no. G3581; CellTiter 96). Finally, to gain insight into the mechanisms by which cells migrate into the detection zone, Ki-67 expression was quantified for 10 additional chemicals in the hNP and hNC systems. […]

[10] = ArunA_Migration_hNP: ArunA Biomedical's Oris Neuroprogenitor (hNP) Cell Migration Assay (AID 2283754)
Summary of the method: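 Readout is calcein-AM fluorescence (ex494/em517) of cells migrating into the detection zone, relative to DMSO. hNP1 cells (H9-derived) grown on Matrigel behind stoppers 16 h, then stoppers pulled and chemical applied 72 h; cytochalasin D as control.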

Measured: AC50

COc1nc(C)nc(NC(=O)NS(=O)(=O)c2ccccc2CCC(F)(F)F)n1
inactive: [1] | [2]

CCON=C(CC)C1=C(O)CC(c2c(C)cc(C)cc2C)CC1=O (stereo not drawn)
inactive: [1] | [2] | [3] | [4] | [5] | [6] | [7]

COC(=O)C(C)Oc1ccc(Oc2ccc(Cl)cc2Cl)cc1 (stereo not drawn)
active: [2] 35.6 µM
inactive: [1] | [2] | [7]

CCNc1nc(Cl)nc(NCC)n1
active: [3] 0.053 µM
inactive: [1] | [4] | [5] | [6] | [7]

COc1ccc(C(c2ccc(OC)cc2)C(Cl)(Cl)Cl)cc1
inactive: [1] | [3] | [4] | [5] | [7]

CCOP(=S)(OCC)SCn1c(=O)oc2cc(Cl)ccc21
inactive: [1] | [2] | [6] | [7]

CCOC(=O)CC(SP(=S)(OC)OC)C(=O)OCC (stereo not drawn)
inactive: [1] | [6]
active: [3] 76.9 µM | [4] 86.9 µM | [5] 80.9 µM | [7] 29.2 µM

CCNc1nc(Cl)nc(NC(C)C)n1
active: [3] 0.12 µM | [4] 42.3 µM | [5] 50 µM
inactive: [1] | [6] | [7]

CC1COC(Cn2cncn2)(c2ccc(Oc3ccc(Cl)cc3)cc2Cl)O1 (stereo not drawn)
active: [3] 3.93 µM | [4] 2.87 µM | [5] 3.88 µM | [6] 0.0749 µM
inactive: [1] | [2] | [7]

CCCC1COC(Cn2cncn2)(c2ccc(Cl)cc2Cl)O1 (stereo not drawn)
active: [3] 85.5 µM | [4] 33.6 µM | [5] 57.5 µM | [7] 42.8 µM
inactive: [1] | [6]

COC(=O)N(OC)c1ccccc1COc1ccn(-c2ccc(Cl)cc2)n1
inactive: [2]
active: [1] 9.28 µM | [3] 0.85 µM | [4] 0.743 µM | [5] 0.806 µM | [7] 0.409 µM

CON(C)C(=O)Nc1ccc(Cl)c(Cl)c1
inactive: [1] | [6] | [7]
active: [3] 50 µM | [4] 73.3 µM | [5] 71.7 µM

CC(C)(C)c1ccc(CSc2cnn(C(C)(C)C)c(=O)c2Cl)cc1
active: [3] 0.0663 µM | [4] 0.171 µM | [5] 0.091 µM | [7] 40.3 µM | [10] 0.0196 µM
inactive: [1] | [2] | [8] | [9]

CCc1nn(C)c(C(=O)NCc2ccc(C(C)(C)C)cc2)c1Cl
active: [1] 20 µM | [3] 1.84 µM | [4] 1.82 µM | [5] 1.55 µM | [7] 2.81 µM

C#CCOS(=O)OC1CCCCC1Oc1ccc(C(C)(C)C)cc1 (stereo not drawn)
inactive: [1] | [2] | [7]
active: [3] 3.33 µM | [4] 2.42 µM | [5] 2.89 µM

CC(Oc1ccc(Cl)cc1Cl)C(=O)O (stereo not drawn)
inactive: [1] | [2] | [7]

CS/C(C)=N/OC(=O)N(C)SN(C)C(=O)O/N=C(\C)SC
inactive: [1] | [2] | [7]

N#CC(CCc1ccc(Cl)cc1)(Cn1cncn1)c1ccccc1 (stereo not drawn)
inactive: [2] | [6] | [7]
active: [1] 20 µM

COc1nc(NC(C)C)nc(NC(C)C)n1
inactive: [1] | [3] | [6] | [7]
active: [4] 13.5 µM | [5] 14.6 µM

CCCCOC(=O)c1ccccc1C(=O)OCCCC
active: [3] 76.3 µM | [4] 50 µM | [5] 56 µM
inactive: [1] | [2] | [6] | [7]
